The source of these data is PubChem BioAssay (NCATS).

Records with an inconclusive call do not appear. A number with no mark means an inactive call. The source made the active and inactive calls. Calls follow the shape of the dose curve; as a rule, active = well fitted curve in either direction with a large enough effect (not every such curve was filed as active); inconclusive = small, poorly fitted or top-dose-only effect, or another doubt; inactive = flat fitted curve, though single readings scatter.
% is scaled to controls: 0 for no effect and ±100 for the full control effect.

The first assay in a line: AP1 Signaling Pathway (AID 357).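 Also: ME-180 reporter cells stimulated with EGF at its EC50 level.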 The settings on record: ME-180 (cervical carcinoma) AP-1-bla reporter, EGF-induced, beta-lactamase ratio, 5 h; at 17.2 µM (top of the series) unless noted. The method, boiled down: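 In this screen, ME-180 cells in Opti-MEM with 0.5% dialyzed FBS received EC50 EGF and compound titrations for 5 h. AP-1 reporter beta-lactamase was detected via CCF4 ratio, giving AC50 for positive and negative modulators.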
On to `O=C(CCC(=O)CCN1CCCCC1)CCN1CCCCC1`, for which the activity change, negative = inhibition was 13.9%.

Regarding `O=C(NCC(F)(F)F)Nc1nnc(C(F)(F)F)s1`, the activity change, negative = inhibition is -9.88%.

`Cc1nnc2n(C3CCCCC3)c(=O)c3c4c(sc3n12)COC(C)(C)C4`: the activity change, negative = inhibition is 4.48%.

As to `O=C(NCc1ccco1)c1cnn2c1NC(c1ccccc1)CC2C(F)(F)F` (stereo not given), the activity change, negative = inhibition is -8.13%.

For the compound `COC(=O)Cn1cc(C(=O)OC)cc(Br)c1=O`, the activity change, negative = inhibition was 8.29%.

Turning to `C=CCOc1nc2c(c(=O)n(Cc3ccc(Cl)c(Cl)c3)c(=O)n2C)n1C`, the activity change, negative = inhibition is -3.25%.

Turning to `Cc1cc(=O)oc(C)c1C(=O)NC1CC(C)(C)NC(C)(C)C1`, the activity change, negative = inhibition was -2.44%.

As to `Cc1cc(NC(CC(C)C)C(=O)O)nc(Cc2ccccc2)n1` (stereo not given), the activity change, negative = inhibition was 0.713%.

Take `CC(=O)C1=C(O)C(=O)N(c2ccc(S(N)(=O)=O)cc2)C1c1ccccc1F` (stereo not given): the activity change, negative = inhibition was -4.17%.

`COC(=O)CCc1c(C)[nH]c(C(=O)OCc2ccccc2)c1C`: the activity change, negative = inhibition is -13.9%.

`O=C(c1cccc(Cl)c1)N1CCN(C(=O)c2ccccc2F)CC1`: the activity change, negative = inhibition is -14.3%.

With `CN(C)CCCN(CCCNC(=O)/C=N/O)Cc1ccccc1`, the activity change, negative = inhibition was -5.3%.

On to `CC(C)c1ccc(O)c(N)c1`, for which the activity change, negative = inhibition was -2.33%.

In the case of `CN(C)CCCOC(=O)C1c2ccccc2Oc2ccccc21`, the activity change, negative = inhibition was 9.34%.

`CCCOc1ccc(/C(O)=C2/C(=O)C(=O)N(CCN(C)C)C2c2ccc(OC)c(OC)c2)cc1` (stereo not given): the activity change, negative = inhibition was -7.95%.

In the case of `C/C(NC(=O)c1ccccc1F)=C1\C(=O)C[C@@H]2[C@H]1C2(C)C`, the activity change, negative = inhibition is -12.1%.

Turning to `CCOC(=O)NC(Nc1sc2c(c1C(N)=O)CCCC2)(C(=O)OCC)C(F)(F)F` (stereo not given), the activity change, negative = inhibition is -6.03%.

Consider `O=C(CCN1CCCCC1)Nc1cccc(Cl)c1`, for which the activity change, negative = inhibition was 7.3%.

Consider `CCOC(=O)CNC(=O)CNC(=O)c1ccc(OC)cc1`, for which the activity change, negative = inhibition is 8.37%.

Take `COC(=O)C1=C(C)N=C2SC(C)C(=O)N2C1/C=C/c1ccccc1OC` (stereo not given): the activity change, negative = inhibition was 2.3%.

As to `CSc1nc(N)nc(SCC(=O)CC(=O)OC(C)C)c1C#N`, the activity change, negative = inhibition is -2.75%.

`O=C1CCC(=O)N1c1nc2n(n1)C(c1ccccc1)C=C(c1ccc(Br)cc1)N2` (stereo not given): the activity change, negative = inhibition is -22.1%.

As to `CC1(C)CC(=O)C2=C(C1)OC(N)=C(C#N)[C@@]21C(=O)N(CC(N)=O)c2ccccc21`, the activity change, negative = inhibition was 10.8%.

On to `CCc1cc(=O)oc2cc(C)c(CN3CCCCC3)c(O)c12`, for which the activity change, negative = inhibition was 7.78%.

Take `COc1ccc(-n2c(=O)c3c4c(sc3n3c(C)nnc23)CC(C)CC4)cc1` (stereo not given): the activity change, negative = inhibition was -0.998%.

Take `CC(C)Cc1[nH]c(=O)c(C#N)c2c1COC(C)(C)C2`: the activity change, negative = inhibition is 9.17%.

Take `CCCCN1C(=O)C(O)=C(C(C)=O)C1c1ccc(OC)cc1OC` (stereo not given): the activity change, negative = inhibition is 8.36%.

`Cc1cc(C)n(CC(=O)n2c3c(c4ccccc42)CCCC3)n1`: the activity change, negative = inhibition is 5.13%.

For the compound `CN1CCc2c(C#N)c(N3CCCCC3)nc(N3CCOCC3)c2C1`, the activity change, negative = inhibition is 1.28%.

With `CS(=O)(=O)c1ccc2nc(NC(NC(=O)c3ccco3)(C(F)(F)F)C(F)(F)F)sc2c1`, the activity change, negative = inhibition is -11.7%.

With `CCOc1ccc(-c2nc(C#N)c(N3CCN(CC)CC3)o2)cc1`, the activity change, negative = inhibition was -12.4%.

As to `CCOC(=O)C1CCN(C(C)=C2C(=O)c3ccccc3C2=O)CC1`, the activity change, negative = inhibition was 2.67%.

`CC1CN(C2CCN(S(=O)(=O)Cc3ccccc3)CC2)CC(C)O1` (stereo not given): the activity change, negative = inhibition is 3.47%.

For the compound `CCCCCC1CC(CC#CCN2CCOCC2)C(=O)O1` (stereo not given), the activity change, negative = inhibition was 9.22%.

`COC(=O)CC1=C(C(=O)OC)C(c2cccc(OCC(N)=O)c2)C(C#N)=C(N)O1` (stereo not given): the activity change, negative = inhibition was 26.1%.

For the compound `CNc1oc(-c2ccc(Cl)cc2)nc1C#N`, the activity change, negative = inhibition was -1.98%.

For the compound `CCCOc1ccc(/C(O)=C2/C(=O)C(=O)N(CCN(C)C)C2c2ccncc2)cc1` (stereo not given), the activity change, negative = inhibition was -5.87%.

On to `CN=c1sc2ccccc2n1CC(O)COc1ccccc1` (stereo not given), for which the activity change, negative = inhibition was -17.6%.

With `CCCCOc1ccc(C(=O)NCC(=O)NCC(=O)OCC)cc1`, the activity change, negative = inhibition was -0.159%.

Take `Cn1c(=O)c2c(nc(NCc3ccc4c(c3)OCO4)n2Cc2ccccc2F)n(C)c1=O`: the activity change, negative = inhibition was -24.1%.

The next assay in a line: NFAT Signaling Pathway (AID 444).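 Also: carbachol stimulus at about its EC50 of 1 µM final.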 The settings on record: Jurkat NFAT-bla M1, carbachol, beta-lactamase ratio, 5 h; at 17.2 µM (top of the series) unless noted. Put shortly:
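Jurkat cells carrying an NFAT-driven β-lactamase reporter and co-transfected muscarinic M1 receptor were treated with compound plus carbachol (1 uM final, an EC50 level) for 5 h at 37 °C. CCF4 loading followed for 1 h at RT; 460/530 nm ratio gave %activity.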
Regarding `O=C(CCC(=O)CCN1CCCCC1)CCN1CCCCC1`, the activity change, negative = inhibition is -120% (active).

Regarding `O=C(NCC(F)(F)F)Nc1nnc(C(F)(F)F)s1`, the activity change, negative = inhibition was -2.8%.

Regarding `Cc1nnc2n(C3CCCCC3)c(=O)c3c4c(sc3n12)COC(C)(C)C4`, the activity change, negative = inhibition was 5.64%.

As to `O=C(NCc1ccco1)c1cnn2c1NC(c1ccccc1)CC2C(F)(F)F` (stereo not given), the activity change, negative = inhibition was -2.99%.

Turning to `COC(=O)Cn1cc(C(=O)OC)cc(Br)c1=O`, the activity change, negative = inhibition is 0.926%.

On to `C=CCOc1nc2c(c(=O)n(Cc3ccc(Cl)c(Cl)c3)c(=O)n2C)n1C`, for which the activity change, negative = inhibition is -2.4%.

Consider `Cc1cc(=O)oc(C)c1C(=O)NC1CC(C)(C)NC(C)(C)C1`, for which the activity change, negative = inhibition was -3.93%.

For `Cc1cc(NC(CC(C)C)C(=O)O)nc(Cc2ccccc2)n1` (stereo not given), the activity change, negative = inhibition was 7.49%.

For `CC(=O)C1=C(O)C(=O)N(c2ccc(S(N)(=O)=O)cc2)C1c1ccccc1F` (stereo not given), the activity change, negative = inhibition was 5.76%.

For `COC(=O)CCc1c(C)[nH]c(C(=O)OCc2ccccc2)c1C`, the activity change, negative = inhibition is -4.78%.

With `O=C(c1cccc(Cl)c1)N1CCN(C(=O)c2ccccc2F)CC1`, the activity change, negative = inhibition is 0.199%.

As for `CN(C)CCCN(CCCNC(=O)/C=N/O)Cc1ccccc1`, the activity change, negative = inhibition is -11.6%.

For `CC(C)c1ccc(O)c(N)c1`, the activity change, negative = inhibition was 12.3%.

`CN(C)CCCOC(=O)C1c2ccccc2Oc2ccccc21`: the activity change, negative = inhibition is -63.3% (active).

For the compound `CCCOc1ccc(/C(O)=C2/C(=O)C(=O)N(CCN(C)C)C2c2ccc(OC)c(OC)c2)cc1` (stereo not given), the activity change, negative = inhibition is 5.84%.

For the compound `C/C(NC(=O)c1ccccc1F)=C1\C(=O)C[C@@H]2[C@H]1C2(C)C`, the activity change, negative = inhibition is -24.9%.

As for `CCOC(=O)NC(Nc1sc2c(c1C(N)=O)CCCC2)(C(=O)OCC)C(F)(F)F` (stereo not given), the activity change, negative = inhibition is -0.536%.

For the compound `O=C(CCN1CCCCC1)Nc1cccc(Cl)c1`, the activity change, negative = inhibition is -23.2%.

As for `CCOC(=O)CNC(=O)CNC(=O)c1ccc(OC)cc1`, the activity change, negative = inhibition was -1.87%.

`COC(=O)C1=C(C)N=C2SC(C)C(=O)N2C1/C=C/c1ccccc1OC` (stereo not given): the activity change, negative = inhibition was -16.8%.

As to `CSc1nc(N)nc(SCC(=O)CC(=O)OC(C)C)c1C#N`, the activity change, negative = inhibition is 5.87%.

Turning to `O=C1CCC(=O)N1c1nc2n(n1)C(c1ccccc1)C=C(c1ccc(Br)cc1)N2` (stereo not given), the activity change, negative = inhibition was 3.81%.

For the compound `CC1(C)CC(=O)C2=C(C1)OC(N)=C(C#N)[C@@]21C(=O)N(CC(N)=O)c2ccccc21`, the activity change, negative = inhibition is 4.51%.

As to `CCc1cc(=O)oc2cc(C)c(CN3CCCCC3)c(O)c12`, the activity change, negative = inhibition was -13.9%.

For `COc1ccc(-n2c(=O)c3c4c(sc3n3c(C)nnc23)CC(C)CC4)cc1` (stereo not given), the activity change, negative = inhibition was -0.396%.

`CC(C)Cc1[nH]c(=O)c(C#N)c2c1COC(C)(C)C2`: the activity change, negative = inhibition is 17.3%.

For `CCCCN1C(=O)C(O)=C(C(C)=O)C1c1ccc(OC)cc1OC` (stereo not given), the activity change, negative = inhibition is 16.7%.

On to `Cc1cc(C)n(CC(=O)n2c3c(c4ccccc42)CCCC3)n1`, for which the activity change, negative = inhibition is 0.496%.

Take `CN1CCc2c(C#N)c(N3CCCCC3)nc(N3CCOCC3)c2C1`: the activity change, negative = inhibition is 20.7%.

In the case of `CS(=O)(=O)c1ccc2nc(NC(NC(=O)c3ccco3)(C(F)(F)F)C(F)(F)F)sc2c1`, the activity change, negative = inhibition is 21.2%.

With `CCOc1ccc(-c2nc(C#N)c(N3CCN(CC)CC3)o2)cc1`, the activity change, negative = inhibition was 21%.

As for `CCOC(=O)C1CCN(C(C)=C2C(=O)c3ccccc3C2=O)CC1`, the activity change, negative = inhibition is 4.7%.

Turning to `CC1CN(C2CCN(S(=O)(=O)Cc3ccccc3)CC2)CC(C)O1` (stereo not given), the activity change, negative = inhibition is -2.24%.

Take `CCCCCC1CC(CC#CCN2CCOCC2)C(=O)O1` (stereo not given): the activity change, negative = inhibition was -1.87%.

For the compound `COC(=O)CC1=C(C(=O)OC)C(c2cccc(OCC(N)=O)c2)C(C#N)=C(N)O1` (stereo not given), the activity change, negative = inhibition was -17.4%.

`CNc1oc(-c2ccc(Cl)cc2)nc1C#N`: the activity change, negative = inhibition was 18.3%.

In the case of `CCCOc1ccc(/C(O)=C2/C(=O)C(=O)N(CCN(C)C)C2c2ccncc2)cc1` (stereo not given), the activity change, negative = inhibition was 4.76%.

On to `CN=c1sc2ccccc2n1CC(O)COc1ccccc1` (stereo not given), for which the activity change, negative = inhibition is -17.8%.

Turning to `CCCCOc1ccc(C(=O)NCC(=O)NCC(=O)OCC)cc1`, the activity change, negative = inhibition is -7.6%.

On to `Cn1c(=O)c2c(nc(NCc3ccc4c(c3)OCO4)n2Cc2ccccc2F)n(C)c1=O`, for which the activity change, negative = inhibition was -14%.
